Our source for the growth values is PubChem BioAssay (NCI).

This is part of a sample that, as a whole, favours compounds with a hit. Of some 83,000 tested, about 20% had one in any assay.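 Step 1: grow cells in 96-well plates. Step 2: add test compound at a single concentration. Step 3: incubate 48 h. Step 4: record percent growth.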 Activity calls are given as the source filed them. Rule for the calls: active = growth percent below 10; inactive = the rest.

This experiment deals with HL-60(TB) leukemia. The experiment can be described thus: NCI-60 one-dose screen, 48 h (100 = growth as untreated, 0 = no growth, -100 = all killed). The note with it: 10 µM unless noted.
In the case of `CCOC(=O)C(=Cc1ccccc1[N+](=O)[O-])C(=O)OCC`, the growth was -26.5% (active).

Consider `N#Cc1c2cccnc2c2nnc3cc(Cl)c(Cl)cc3n12`, for which the growth was 23.3% (inactive).

For `O=C(Nc1cccc([N+](=O)[O-])c1)c1cc2ccccc2cc1O`, the growth is -54.1% (active).

With `O=C1Nc2ccccc2/C1=C/c1cn(CC(O)Cn2cc(/C=C3\C(=O)Nc4ccccc43)c3ccccc32)c2ccccc12` (centres undefined), the growth is -10.2% (active).
